A selection: hits, their analogues and other compounds. The true share with any hit is near 6.5%.
FMDV inh: foot and mouth disease virus antiviral activity. Potency, µM (highest dose often 57.9 µM), without a hit: at the top dose activity change, negative = inhibition, hits mostly inhibitors. FMDV antiviral cell-based qHTS. 1.2% of 410,000 active; calls by dose curve; tested in HEK293T cells; also: read-out not given here; potency is read from the fitted curve at half-maximal effect; nearly all actives have a fitted effect of over 45% in size
MARV entry inh: Marburg virus entry inhibition; Potency, µM (doses to about 37.8 µM), inactives show at the highest dose activity change, negative = inhibition, most hits filed as inhibitors; AID 540276; Marburg virus pseudotyped entry inhibition, cell reporter; 1.8% of 300,000 active; calls by dose curve; tested in HEK293 cells; also: potency is read from the fitted curve at half-maximal effect
Lassa entry inh: inhibitors of Lassa virus binding or cell entry. Lassa virus pseudotype entry inhibition, cell reporter. Potency, µM (titrated, usually from 37.9 µM), for the others: at the top dose activity change, negative = inhibition, usual class: inhibitors. 1.2% of 300,000 active. AID 540256; calls by dose curve; tested in HEK293 cells; also: potency is read from the fitted curve at half-maximal effect; nearly all actives have a fitted effect of over 50% in size
HCMV inh: blocks human cytomegalovirus replication; HFF cells, HCMV-luciferase reporter, 72 h; hits give low values; AID 1259415; 4.5% of 410,000 active; activity change, negative = inhibition, % at 57.5 µM; in the data active = activity change below about -60%; inconclusive = no clear call, values can overlap the other calls; inactive = above about -39%
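After 16 h attachment at 37C, HFF cells received test compound and HCMV-luciferase (1 PFU/cell); reporter luminescence read 72 h later, data normalized against buffer-only and known inhibitor Salinomycin.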
VACV mCherry inh: vaccinia inhibition (mCherry reporter) | 0.63% of 310,000 active | Potency, µM (highest dose often 36.5 µM), for the others: top-dose activity change, negative = inhibition, usual class: inhibitors | Vaccinia virus mCherry reporter infection, fluorescence; calls by dose curve; tested in A549 cells; also: potency is read from the fitted curve at half-maximal effect; nearly all actives have a fitted effect of over 35% in size
Vaccinia Venus: vaccinia inhibition (Venus reporter) | Vaccinia virus Venus reporter expression, fluorescence | Potency, µM (top dose mostly 36.5 µM), for the others: at the highest dose activity change, negative = inhibition, most hits filed as inhibitors | 0.46% of 330,000 active; calls by dose curve; tested in A549 cells; also: potency is read from the fitted curve at half-maximal effect; nearly all actives have a fitted effect of over 30% in size
The depositor's hits bear a star; i = inactive; u = inconclusive; x = no result given; + = active, no number; [ ] = remark or other dose. % is scaled to controls: 0 for no effect and ±100 for the full control effect.

SMILES | FMDV inh | MARV entry inh | Lassa entry inh | HCMV inh | VACV mCherry inh | Vaccinia Venus
Cc1ccc(-n2nc3cc(C)c(NC(=S)NC(=O)/C=C/c4ccco4)cc3n2)cc1 | 13.2% | u | u | -24.5 | -14.1% | -4.3%
COc1cc2c(cc1C(F)(F)F)N(C(=O)Nc1cc(F)cc(-c3cccnc3)c1)CC2 | -4.4% | 1.26µM* | x | x | -4.7% | -26.9%
C=CCn1c(=NC(=O)C2COc3ccccc3O2)sc2cc(S(N)(=O)=O)ccc21 (stereo unspecified) | 31.6µM* | 13.4% | 1.9% | 24.1 | -19.4% | -26.3%
CCCCn1c(CN2CCN(c3cccc(Cl)c3)CC2)nc2c1c(=O)[nH]c(=O)n2C | -8.5% | 1.3µM* | u | -1.4 | -15.5% | -25.5%
O=C(Cc1ccccn1)c1ccc(Cl)cc1 | 46.3% | x | x | -68.3* | -1.4% | -1.4%
Clc1cccc(Cl)c1CNc1ccc(N2CCCC2)cc1 | -9.0% | u | 3.8% | -77.5* | -5.8% | 9.8%
COc1cc(/C=C(\C#N)c2nc3ccccc3[nH]2)cc(Cl)c1OCc1ccccc1Cl | u | u | -27.7%[46.1 µM] | -80.0* | -25.3% | -23.9%
Cc1c(C(=O)NCC(C)(C)CN(C)C)cnn1-c1nccc(-c2ccccc2F)n1 | -3.9% | x | x | x | -13.3% | -7.0%
O=C(NCC1CCCO1)c1ccccc1S(=O)(=O)c1ccc([N+](=O)[O-])cc1 (stereo unspecified) | 0.6% | 0.3%[46.1 µM] | -1.8% | -31.4 | -11.0% | -6.7%
CCOC(=O)c1cc(NC(=O)Nc2cc(C)ccn2)c(C)nc1C | -5.7% | -19.5%[46.1 µM] | 12.6% | -65.1* | -18.9% | -9.7%
COc1ccc(/C=C/C(=O)NC(=S)NCC2CCCO2)cc1 (stereo unspecified) | -7.6% | -0.6%[46.1 µM] | u | -33.4 | -5.8% | -8.8%
COc1ccccc1/C=C/C(=O)NC(=S)NCC1CCCO1 (stereo unspecified) | -23.9% | 3.6%[46.1 µM] | u | -61.9* | -7.1% | -9.1%
CCCCc1c(-c2ccccc2OC)ncn1Cc1ccc(Cl)cc1 | u | x | x | -29.6 | -17.6% | -8.2%
CN(C)CCNC(=O)/C(=C/c1ccc(-c2ccc(Cl)cc2)o1)NC(=O)c1ccccc1 | u | 11.6µM* | u | -35.9 | -4.3% | u
O=C(CN1C(=O)COc2ccc(Cl)cc21)NC1CC1 | -19.5% | x | x | 74.8 | x | x
CCc1nnc(NS(=O)(=O)c2ccc(NC(=O)CCC(=O)OC)cc2)s1 | 1.1% | x | x | -34.0 | x | x
Cc1ccc2occ(CN3CCOc4ccc(C(C)(O)COc5ccccc5)cc4C3)c(=O)c2c1 (stereo unspecified) | -21.3% | x | x | x | -20.0% | 3.1%
CCCCCC(CC(=O)NO)C(=O)NC(C(=O)N1CCCC1CO)C(C)C (stereo unspecified) | -18.5% | x | x | -69.1* | i | -14.5%
CC12CC[C@H]3[C@@H](CCC4(O)C[C@H](O)CCC34/C=N/NC(=O)Cc3ccccc3)C1(O)CCC2C1=CC(=O)OC1 (stereo partly specified) | 11.1% | u | u | -65.7* | u | u
O=C(Nc1ccc2nc(-c3cccnc3)[nH]c2c1)c1ccco1 | -13.8% | -17.4% | -5.5% | -67.0* | 25.1% | 14.9%
N#CC1=C(N)NC(SCc2ccc(Cl)cc2)=C(C#N)C12CCCCC2 | 0.0% | 11.2µM* | u | 36.9 | x | u
COC(=O)c1ccc(S(=O)(=O)N2CCCN(Cc3ccc(F)cc3)CC2)n1C | u | x | x | -64.2* | x | x
O=C1NC2c3c(I)sc(I)c3C(=O)C2O1 (stereo unspecified) | 39.8µM* | u | 12.6µM* | -10.3 | 10µM* | u
Cc1cc(C)nc(NC(=NCCc2c[nH]c3ccccc23)NC(=O)Nc2ccccc2)n1 | 0.0% | 14.6µM* | u | u | u | u
Cc1ccc2nc(-c3ccco3)c(Cc3ccccc3C(F)(F)F)n2c1 | x | x | x | -2.3 | x | x
SMILES | FMDV inh | MARV entry inh | Lassa entry inh | HCMV inh | VACV mCherry inh | Vaccinia Venus
O=C(C1CCN(S(=O)(=O)c2ccc3ccccc3c2)CC1)N1CCN(c2ncccn2)CC1 | 28.2µM* | u | u | -32.5 | -5.1% | -3.4%
Cc1ccc(S(=O)(=O)C=CS(=O)(=O)c2ccc(C)cc2)cc1 | u | x | x | u | u | -21.3%
O=C(NCCN1CCC(n2c(=O)[nH]c3ccccc32)CC1)c1ccccc1 | -19.1% | x | x | -10.4 | -2.3% | -9.5%
O=C1NC(=O)N(c2ccccc2)C1=O | -8.1% | 12.1%[46.1 µM] | -14.9%[46.1 µM] | -7.9 | -12.2% | 4.9%
CC(C)NC(=O)c1cc(C2CCCCN2C(=O)c2cc(C(C)(C)C)nn2C)on1 (stereo unspecified) | -9.5% | x | x | -10.6 | 8.7% | 2.5%
COc1ccc(C(=O)c2sc3nc(C)cc(-c4cccs4)c3c2N)cc1 | -14.7% | -5.2% | 4.6% | -36.2 | u | u
O=C(Nc1ccc(F)cc1)N1CCN(c2nc3ccccc3s2)CC1 | 28.2µM* | -26.4% | -17.5% | u | x | u
CCCCN(CC)CCCNC(=S)Nc1ccc2nc(N3CCN(CC)CC3)cc(C)c2c1 | 0.0% | 3.55µM* | u | -28.9 | -18.9% | -17.3%
COc1ccc(CN2CCOc3ccc(C(O)c4cccnc4)cc3C2)c(OC)c1OC (stereo unspecified) | -6.7% | x | x | x | -2.1% | 8.1%

Screening data deposited in PubChem BioAssay by National Center for Advancing Translational Sciences (NCATS).
